According to PubChem BioAssay AID463173 (ICCB-Longwood Screening Facility, Harvard Medical School, 2010):
Among all 52,000 compounds or so, about 4,300 (8.3%) were called active. The full list was thinned out, with actives kept by preference. Unmarked numbers belong to inactive results. No stated cut-off is given here; in the data, active means survival mostly below about 52% (no sharp cut-off); inactive means mostly above about 56%.

System: DeltatarO mutant
Test: growth inhibition of S. aureus wild type versus tarO mutant, primary screen, teichoic acid synthesis inhibitors, RN4220, OD600 (AID 463173)
Conditions: OD600, 18 h, stronger effect = lower value, screened at 18.75 µg/mL (by protocol)

| Structure (SMILES) | survival |
| --- | --- |
| Cc1ccc(NC(=O)c2c(NC(=O)C(F)(F)F)sc3c2CCCCC3)cc1 | -5% (active) |
| Cc1ccc(Cl)cc1N1CCN(C(=O)c2cc3c(=O)n(C)c4ccccc4c3s2)CC1 | 56% |
| CN(C(=O)CCc1nc(-c2ccccc2F)no1)c1ccc(Cl)cc1 | 56% |
| Cc1c(C(=O)N(Cc2ccco2)Cc2ccccc2Cl)oc2ccc(F)cc12 | 42% (active) |
| O=S(=O)(Nc1nc2n(n1)C(c1ccc(F)cc1)C=C(c1ccccc1)N2)c1ccc(Cl)cc1 (stereo unspecified) | 10% (active) |
| COc1ccc(NC(=O)Cn2c(=O)n(-c3cc(C)cc(C)c3)c(=O)c3oc4ccccc4c32)cc1OC | 68% |
| O=c1ccc(-c2ccccc2)nn1Cc1ccc(F)cc1Cl | 49% |
| Cn1nnnc1SCCCNCc1ccc(-c2ccc(F)c(Cl)c2)o1 | 82% |
| CC1=C(C(=O)OC2CCCC2)C(c2c(Cl)cccc2Cl)CC(=O)N1 (stereo unspecified) | 71% |
| Cc1ccc(CNC(=O)CCSCc2ccccc2F)cc1 | 78% |
| COc1ccccc1N1CCN(c2ncnc3c2nc2n3CCCC2)CC1 | 67% |
| Cc1ccc(CNC(=O)c2cc(=O)c3cc(C)c(C)cc3o2)cc1 | 77% |
| CCOC(=O)c1c(C)n(-c2ccccc2)c2ccc(OC(=O)c3ccccc3)cc12 | 3% (active) |
| CCOC(=O)c1c(S(=O)(=O)N2CCCC(C(=O)NCc3ccccc3Cl)C2)c(C)n(C)c1C (stereo unspecified) | 122% |
| CCCCOC(=O)OC1CCS(=O)(=O)C1 (stereo unspecified) | 66% |
| COc1ccc(Cn2c(SCC(=O)Nc3ccc(OC)cc3)nc3ccccc32)cc1 | 88% |
| O=C(OCc1cc(=O)n2nc(-c3cccs3)sc2n1)c1cccc(F)c1 | 77% |
| Cc1ccc(OCCn2c(CCNC(=O)C3CCCCC3)nc3ccccc32)cc1 | 61% |
| COc1cc(CN(C(=O)c2cccc(Cl)c2)c2ccccn2)cc(OC)c1OC | 82% |
| CCN1C(=O)N(CC)C2NC(=S)NNC21 (stereo unspecified) | 91% |
| CCOC(=O)c1c(C)[nH]c(C)c1S(=O)(=O)N1CCC(C(=O)NCc2ccccc2)CC1 | 81% |
| O=C(Cn1c(C(=O)NCC2CCCO2)cc2sccc21)c1ccccc1 (stereo unspecified) | 103% |
| Clc1ccc(CNc2cc(-c3ccccc3)nc3nncn23)cc1 | 50% |
| CCOC(=O)c1c(NC(=O)c2cc(-c3ccc(OC)c(OC)c3)on2)sc2c1CCCC2 | 52% |

| Structure (SMILES) | survival |
| --- | --- |
| Cc1ccc(-c2nc3c4ccccc4n(Cc4cccc(Cl)c4)c(=O)n3n2)cc1 | 123% |
| COc1cccc(N2CCN(c3ccc4nnc(CCC(=O)O)n4n3)CC2)c1 | 89% |
| CC1CCN(C(=O)c2ccc3c(c2)N(Cc2ccccc2F)C(=O)c2ccccc2S3(=O)=O)CC1 | 80% |
| COC(=O)c1ccc([C@H]2Nc3ccc(S(=O)(=O)Nc4cccc(C)c4)cc3[C@H]3C=CC[C@H]32)cc1 | 50% |
| CCC(Sc1nc2cc(OC)c(OC)cc2c(=O)n1Cc1ccc(Cl)cc1)C(=O)NCCOC (stereo unspecified) | 91% |
| CCc1ccc(CNCc2c(C(=O)O)n(Cc3cccc(F)c3)c3cc(OC)ccc23)cc1 | 79% |
| Cc1ccc(CNC(=O)CCC(=O)N2CC3CCCN3c3ccccc32)cc1 (stereo unspecified) | 83% |
| COc1ccc(CNC(=O)Nc2ccc3c(c2)N(C)C(=O)c2ccccc2S3)cc1OC | 61% |
| Nc1ccc2c(c1)OC1(CCCCC1)O2 | 55% (active) |
| COc1cccc(-c2cc(C(F)(F)F)n3nc(C)c(-c4ccccc4)c3n2)c1 | 79% |
| COc1ccccc1C(=O)Nc1ccc(NC(=O)c2cccs2)cc1 | 51% |
| CC(C)c1ccc2oc(-c3ccc(NC(=O)c4cccc(Br)c4)cc3)nc2c1 | 44% (active) |
| CC(Oc1ccc(F)cc1)C(=O)Nc1nc(-c2ccc(F)cc2)ns1 (stereo unspecified) | -2% (active) |
| Cc1ccc(CCNC(=O)c2oc(=O)c3ccccc3c2-c2ccc(C)cc2)cc1 | 28% (active) |
| Clc1ccc(CCNc2ncnc3c2c(-c2ccccc2)cn3-c2ccccc2)cc1 | 94% |
| OCCNc1nc2ccccc2n1CCOc1ccccc1 | 68% |
| COc1ccccc1CNC(=O)CCc1c(C)nn(-c2ccc(N3CCOCC3)nn2)c1C | 80% |
| Cc1ccc(C(=O)c2oc3ccccc3c2NC(=O)c2cc(-c3ccccc3)on2)cc1 | 77% |
| CC(C)C(=O)NCC(c1ccc2c(c1)OCO2)N1CCN(c2ccccc2F)CC1 (stereo unspecified) | 74% |
| N#CC(C#N)=C(N)/C(C#N)=C/c1cccs1 | 81% |
| CCS(=O)(=O)N1CCC(C(=O)NCCC(C)C)CC1 | 87% |
| CC1CCCCN1C(=O)CSc1nc2ccccc2c(=O)[nH]1 (stereo unspecified) | 82% |
| Cc1ccc(CNC(=O)C2CCCN(Cc3nc(-c4cccc(C)c4)oc3C)C2)cc1 (stereo unspecified) | 41% |
| CCOc1ccccc1Nc1sc(C(=O)c2ccc(Cl)cc2)c(N)c1C#N | 94% |

| Structure (SMILES) | survival |
| --- | --- |
| COc1cc(NC(=O)CN2C(=O)c3ccccc3Sc3ccc(C(=O)N4CCCC4)cc32)cc(OC)c1 | 72% |
| COc1ccc(/C=C/C(=O)Nc2sc(C)c(C)c2C(=O)O)cc1 | 60% |
| Cc1ccc(CN(Cc2ccco2)C(=O)c2ccc(Cl)cc2Cl)cc1 | 53% |
| COc1cccc(Nc2sc(C(=O)c3ccc(F)cc3)c(N)c2C(=O)NCc2ccc(Cl)cc2)c1 | 8% (active) |
| Cc1ccccc1NC(=O)Cn1c(SCC(=O)Nc2ccc(F)cc2)nc2ccccc21 | 95% |
| O=C(CN1C(=O)C2(SCC(=O)N2c2ccccc2)c2ccccc21)NCCc1ccccc1 (stereo unspecified) | 116% |
| COCCNC(=O)c1cc(-c2cccc(Cl)c2)on1 | 134% |
| CCOc1ccccc1NC(=O)c1nc(S(=O)(=O)Cc2cccc(C)c2)ncc1Cl | 66% |
| O=C1CN(C(=O)c2c(F)cccc2Cl)C(c2ccc(F)cc2)c2cc(Br)ccc2N1 (stereo unspecified) | 42% (active) |
| CC1CN(C(=O)N2CCC(C(=O)NCCCc3ccccc3)CC2)c2cc(Cl)ccc2O1 (stereo unspecified) | 56% |
| CCc1c(CN2CCN(c3ccccc3F)CC2)csc1C | 32% (active) |
| COc1cccc(CNC(=O)CCS(=O)(=O)c2ccc3c(c2)CC(C)N3C(=O)C2CC2)c1 (stereo unspecified) | 20% (active) |
| Cc1ccc(-c2n[nH]c3c2C(c2ccc(C(C)(C)C)cc2)NC3=O)cc1 (stereo unspecified) | 109% |
| CC(C)Cc1nn2c(=O)cc(COC(=O)c3ccccc3NC(=O)c3ccccc3)nc2s1 | 117% |
| O=C(COCc1cc(-c2cccs2)on1)N1CCN(c2cccc(Cl)c2)CC1 | 37% (active) |
| CC(C)CCn1c(/C=C/c2ccccc2)nc2ccccc21 | -1% (active) |
| Cn1cnc(S(=O)(=O)N2CCC(C(=O)Nc3ccc(C#N)cc3)CC2)c1 | 107% |
| CCOc1ccc(NC(=O)CN2CCSc3ccc(S(=O)(=O)N4CCCC4)cc32)cc1 | 76% |
| CCN(CC)S(=O)(=O)c1cccc(C(=O)NCc2ccccc2)c1 | 49% |
| Cc1ccc(-n2nc(C)c(C(=O)NCCCN3CCN(c4ccc(F)cc4)CC3)c2-n2cccc2)cc1 | 92% |
| CCN(c1ccccc1C)S(=O)(=O)c1nnc(NC(=O)c2ccccc2C)s1 | 15% (active) |
| CCOc1ccc(N2C(=O)CC(N3CCCCC3CC)C2=O)cc1 (stereo unspecified) | 53% (active) |
| CCOc1ccc(NC(=O)CSc2nnc(-c3ccncc3)n2-c2ccccc2)cc1 | 122% |
| CCOC(=O)c1cnc2cc(C(F)(F)F)ccc2c1N1CCN(c2ccc(F)cc2)CC1 | 57% |

| Structure (SMILES) | survival |
| --- | --- |
| Cc1ccc(/C=C/c2onc(C)c2S(=O)(=O)N2CCC(C(=O)NCc3ccc(Cl)cc3)CC2)cc1 | 93% |
| COc1ccc(CNc2nc(-c3ccc(Cl)cc3)cc(C(F)(F)F)n2)cc1 | 29% (active) |
| Cc1ccccc1CNC(=O)CCSCc1cnn(-c2ccccc2)c1-n1cccc1 | 64% |
| CCOC(=O)c1ccc(NC(=O)c2cccc3c(=O)c4c([nH]c23)CCCC4)cc1 | 60% |
| CCOc1ccc(Cn2c(-c3ccc(OCC)c(OC)c3)nc3ccccc32)cc1OC | 79% |
| O=C(Nc1ccccc1Cl)[C@H](CSCc1ccccc1)N1Cc2ccccc2C1=O | 58% |
| COc1ccc(N2CCN(Cc3nc(-c4ccc(C)cc4)no3)CC2)cc1 | 48% |
| Cc1ccc(Nc2cc(C)c(C#N)c3nc4ccccc4n23)cc1Cl | 83% |
| COCCNC(=O)CSc1cn(CC(=O)N2CCCCCC2)c2ccccc12 | 73% |
| O=C(CCC(=O)N1Cc2ccccc2Oc2ncccc21)Nc1ccc(Cl)cc1 | 37% (active) |
| Cc1ccc2nc(CSc3nnc(NC(=O)COc4ccccc4)s3)cc(=O)n2c1 | 67% |
| COc1cc2c(cc1NC(=O)COc1ccc(Br)cc1C)oc1ccccc12 | 119% |
| Cc1cc(N2CCC(C(=O)Nc3ccc(F)cc3F)CC2)n2nc(C)c(-c3ccc(Cl)cc3)c2n1 | 86% |
| COC(=O)c1c(NC(=O)c2c(OC)cccc2OC)sc2c1CCCC2 | 13% (active) |
| Cc1cccc(N(C)S(=O)(=O)c2cc(-c3cnc(C4CC4)o3)ccc2C)c1 | 100% |
| O=C(Nc1ccccc1C(F)(F)F)c1ccc2oc(=O)c(S(=O)(=O)c3ccc(F)cc3)cc2c1 | 89% |
| CCOC(=O)C1CCN(C(c2cccc(F)c2)c2c(O)cc(C)n(CCOC)c2=O)CC1 (stereo unspecified) | 135% |
| COc1cc(/C=C(\C#N)c2nc3ccccc3[nH]2)ccc1OCc1ccc(F)cc1 | 70% |
| CC(=O)NNc1ncnc2c1cnn2-c1ccccc1 | 46% (active) |
| O=C(Nc1ccccc1F)c1ccc(-c2ccccc2)s1 | 81% |
| CCOC(=O)c1c(C)[nH]c(CCC(=O)NCc2ccccc2Cl)c1C | 98% |
| CC(C)COc1ccc(C(=O)Nc2nnc(S(=O)(=O)N(C)Cc3ccco3)s2)cc1 | 79% |
| COc1ccccc1Cn1c(CNS(=O)(=O)c2ccc3c(c2)CCCC3)nc2cccnc21 | 96% |
| Cc1ccc(CNC(=O)C2CCN(S(=O)(=O)c3cn(C)cn3)CC2)cc1 | 115% |
